From PubChem BioAssay (EPA / NIEHS) come the findings set out here.

Active and inactive are the calls of the source. How the source made its calls: active means hit-call score of the fitted dose curve at least 0.9, where 1 is the maximum; inactive means score below 0.9.

The test in a line: CCTE_Simmons_MITO_max_resp_rate: CCTE's HepG2 Seahorse XF Respirometric Screening Assay at Maximal Respiratory State [uncoupled], Simmons Lab (AID 2284002). The settings on record: actives raise or lower the signal. The method, then: CCTE_Simmons_MITO is cell-based, respirometric assay using HepG2 cells and a Seahorse XF Analyzer to measure oxygen consumption rates over four temporal phases spanning a total of 72 minutes: pre-injection (pre-treatment), basal (following test compound injection), maximal (following FCCP uncoupler injection), and inhibited (following rotenone/antimycin A injection)CCTE_Simmons_MITO_max_resp_rate is one of 4 assay components calculated from the CCTE_Simmons_MITO assay. It is designed to make measurements of maximal respiration using a form of respirometric reporter, as detected with […] signals by Seahorse XF96 technology. Data from the assay component CCTE_Simmons_MITO_max_resp_rate was analyzed at the endpoint, CCTE_Simmons_MITO_max_resp_rate_OCR, with bidirectional fitting relative to DMSO as the negative control and baseline of activity. Using a type of respirometric reporter, measures of maximal respiration for gain or loss-of-signal activity can be used to understand cellular oxygen consumption as it relates to cellular respiration. To generalize the intended target to other relatable targets, this assay endpoint is annotated to the mitochondria intended target family, where the subfamily is respiration.
Test chemicals were administered as a titrated series of 7 concentrations from 125 nM up to 100 uM [final] prior to kinetic endpoint detection at 6 minute intervals [3 min mix followed by 3 minutes measure] for 72 minutes. Three biological replicates of technical singles were run for every chemical concentration tested. Dimethylsulfoxide [DMSO] was used as the vehicle control. The electron transport chain inhibitor fenpyroximate was used as the positive control for decreased basal respiration and was administered as a titrated series of 6 concentrations from 250 nM up to 2.75 uM [final] with technical triplicates for the top concentration only. The uncoupler 2,4-dintirophenol was used as the positive control for increased basal respiration and was administered as a titrated series of 6 concentrations from 938 nM up to 40 uM [final] with technical triplicates for the top concentration only. A Seahorse XF Analzyer is required to measure the response.
With `CCOP(=S)(OCC)SCCSCC`, the call was inactive.
The same measure, in the same setting: under `O=[N+]([O-])c1cc(C(F)(F)F)c(Cl)c([N+](=O)[O-])c1Nc1ncc(C(F)(F)F)cc1Cl` stands “inactive”.
By AC50 is commonly meant the concentration at which the activity in the assay is half-maximal. Take `CCC(CC)Nc1c([N+](=O)[O-])cc(C)c(C)c1[N+](=O)[O-]`: the AC50 was 29.8 µM (active).
For `CCCOCC(=Nc1ccc(Cl)cc1C(F)(F)F)n1ccnc1`, the AC50 is 15.4 µM (active).
`CN(C)[C@@H]1C(=O)C(C(N)=O)=C(O)[C@@]2(O)C(=O)C3=C(O)c4c(O)cccc4[C@@](C)(O)[C@H]3[C@H](O)[C@@H]12`: the call was inactive.
As to `CCCCOC(=O)[C@@H](C)Oc1ccc(Oc2ccc(C#N)cc2F)cc1`, the molecule was called inactive.
For the molecule `CSC1=N[C@@](C)(c2ccccc2)C(=O)N1Nc1ccccc1`, the AC50 was 41 µM (active).
As for `CCC(=O)Nc1ccc(Cl)c(Cl)c1`, the AC50 was 27.3 µM (active).
For `CCc1cccc(CC)c1N(COC)C(=O)CCl`, the concentration at half-maximal activity (AC50) was 13.8 µM (active).
Turning to `C=C(C)[C@H]1Cc2c(ccc3c2O[C@@H]2COc4cc(OC)c(OC)cc4[C@@H]2C3=O)O1`, the concentration at half-maximal activity (AC50) is 0.0663 µM (active).
`CC(COc1ccc(Oc2ccccc2)cc1)Oc1ccccn1` (stereo unspecified): the outcome was inactive.
For `CC[C@H](C)[C@H]1O[C@]2(C=C[C@@H]1C)C[C@@H]1C[C@@H](C/C=C(\C)[C@@H](O[C@H]3C[C@H](OC)[C@@H](O[C@H]4C[C@H](OC)[C@@H](NC)[C@H](C)O4)[C@H](C)O3)[C@@H](C)/C=C/C=C3\CO[C@@H]4[C@H](O)C(C)=C[C@@H](C(=O)O1)[C@]34O)O2`, the AC50 is 97.8 µM (active).
Take `CC1(C(=O)Nc2ccc(O)c(Cl)c2Cl)CCCCC1`: the half-maximal activity concentration (AC50) was 31.4 µM (active).
Take `CCc1cccc(C)c1N(C(=O)CCl)C(C)COC` (stereo unspecified): the concentration at half-maximal activity (AC50) was 39.7 µM (active).
On the same count and under the same terms, the value for `FC(F)C(F)(F)OCC(Cn1cncn1)c1ccc(Cl)cc1Cl` (stereo unspecified) was 22.5 µM (active).
On to `CC(C)N(C(=O)SCC(Cl)=C(Cl)Cl)C(C)C`, for which the call was inactive.
As to `N#CSCSC#N`, the half-maximal activity concentration (AC50) was 50 µM (active).
For the molecule `CON=C(C(=O)OC)c1ccccc1CON=C(C)c1cccc(C(F)(F)F)c1`, the concentration at half-maximal activity (AC50) is 7.03 µM (active).
On the same count and under the same terms, the value for `CCCSP(=O)(OCC)SCCC` was 38.1 µM (active).
For `CC(C1CC1)C(O)(Cn1cncn1)c1ccc(Cl)cc1` (stereo unspecified), the AC50 was 50 µM (active).
Still for that read-out and setting: the value for `CCOP(=S)(Oc1cnc(C(C)(C)C)nc1)OC(C)C` (stereo unspecified) was 50 µM (active); that for `O=C(O)c1cc(Oc2ccc(C(F)(F)F)cc2Cl)ccc1[N+](=O)[O-]` was 32.9 µM (active).
Still for that read-out and setting: the value for `CC(C)=CC1C(C(=O)OCN2C(=O)C3=C(CCCC3)C2=O)C1(C)C` (stereo unspecified) was 39.9 µM (active).
With `COP(=O)(OC)OC(Br)C(Cl)(Cl)Br` (stereo unspecified), the call was inactive.
As to `C#CCC1=C(C)C(OC(=O)C2C(C=C(C)C)C2(C)C)CC1=O` (stereo unspecified), the half-maximal activity concentration (AC50) was 33.7 µM (active).
Consider `C[Si](Cn1cncn1)(c1ccc(F)cc1)c1ccc(F)cc1`, for which the AC50 is 16.2 µM (active).
